D1 ag: agonists of human D1 dopamine receptor. P21728. HEK293 T-REx D1 cells, calcium flux, agonist mode. activation, % at 2 µM. 360,000 tested, 1% active; note: 0% is about no effect
Target sequence (P21728 whole entry, looked up): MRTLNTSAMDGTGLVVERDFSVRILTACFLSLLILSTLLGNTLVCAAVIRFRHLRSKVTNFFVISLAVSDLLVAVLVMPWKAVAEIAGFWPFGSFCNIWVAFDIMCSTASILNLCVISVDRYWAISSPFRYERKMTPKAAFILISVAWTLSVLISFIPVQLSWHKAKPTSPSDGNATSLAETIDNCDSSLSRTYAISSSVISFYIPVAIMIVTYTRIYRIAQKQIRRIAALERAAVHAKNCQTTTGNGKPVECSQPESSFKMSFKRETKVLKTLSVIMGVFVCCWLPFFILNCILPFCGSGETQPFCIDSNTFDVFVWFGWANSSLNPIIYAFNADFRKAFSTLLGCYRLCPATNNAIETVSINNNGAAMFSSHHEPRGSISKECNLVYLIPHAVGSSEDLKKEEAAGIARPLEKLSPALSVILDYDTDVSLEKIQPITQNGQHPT
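Agonism was scored from calcium flux recorded over 180 s (1 read/s) after pintool compound addition, following a 10-cycle baseline. Cells were inducible force-coupled HEK293 TREx D1, plated overnight at 30 C and loaded with no-wash calcium dye.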
TRHR ag: activates the human TRH receptor. TRHR cells, calcium flux fluo-8, FDSS agonist mode. activation, % at 2 µM. 360,000 tested, 0.18% active. AID 493084; note: 0% is about no effect
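Steps: seed TRHR cells overnight; add fluo-8 no-wash Ca dye, RT 30 min–1.5 h; record 10 s baseline; pin-transfer compounds; monitor fluorescence 1 cycle/s for the agonist window. Calcium increases flag candidate agonists.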
D1 antag: human D1 dopamine receptor antagonism. 360,000 tested, 3.2% active. AID 504652. HEK293 TREx D1 cells, calcium flux, dopamine EC80; stronger effect = lower value. activity change, negative = inhibition, % at 10 µM; in the data active = activity change below about -30%; note: % is set by controls: 0 for no effect and ±100 for the full control effect
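After overnight tetracycline induction at 30 C, force-coupled D1 HEK293 cells took up a no-wash calcium dye at room temperature. Compounds were added and monitored 180 s, and the response to EC80 dopamine was then recorded.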
D1 potentiator: enhances dopamine response at the human D1 receptor; 360,000 tested, 0.036% active; potentiation, % at 10 µM; P21728; AID 504651; HEK293 TREx D1 cells, calcium flux, dopamine EC20 potentiation; in the data active = potentiation above about 30%; note: 0% is about no effect
TRHR PAM: allosteric enhancers of human TRH receptor; P34981; TRHR cells, fluo-8 calcium fluorescence, EC20 TRH enhancement; enhancement, % at 2 µM; 360,000 tested, 0.66% active; AID 493056; in the data active = enhancement above about 30%; note: 0% is about no effect
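TRHR-expressing cells loaded with fluo-8 calcium dye were read kinetically (ex 480/em 530) during compound addition, then stimulated with an EC20 of TRH (10 nM final). Enhancement of the Gq-mediated intracellular calcium response was scored.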
* hit, by the source's call; · = no result shown; ! = a repeat was not active. The list is not random: actives were taken first. Their share in the collection is about 4.6%. Cut-off read from the data, not from the text of the source, unless noted: active = activation above about 30%; inactive = the rest.

SMILES	D1 ag	TRHR ag	D1 antag	D1 potentiator	TRHR PAM
CCCCCOC(=O)C1=C(C)NC(=O)NC1c1ccc(N(C)C)cc1 (stereo not drawn)	2	0	29	0	1
O=C(COC(=O)CCOc1ccccc1)Nc1ncc(Cl)cc1Cl	0	0	-60*	3	1
O=C(COC(=O)c1ccc(Br)cc1)Nc1cccnc1Cl	1	0	-6	3	2
CCN(CC)c1ccc(NC(=O)CN(C)Cc2cccs2)cc1	-1	-1	-7	-1	-9
Nc1nc(N(Cc2ccccc2)Cc2ccccc2)nc(C(F)(F)F)n1	9	2	-34*	-9	3
O=C(Nc1cc(Cl)ccc1Cl)c1ccc(-c2ccccc2)cc1	12	1	-34*	-1	9
COc1ccc(CCNC(=O)CCS(=O)(=O)c2ccc3c(c2)NC(=O)CS3)cc1OC	4	1	8	5	1
CCc1noc(C)c1C(=O)N1CCN(S(=O)(=O)c2ccc(Br)cc2)CC1	-3	-1	-72*	-7	0
CC1CCCC(NC(=O)COC(=O)c2ccccc2Sc2ccccc2C#N)C1C (stereo not drawn)	3	0	1	-4	30*
CCC(Sc1nnc(C)n2c1cc1occc12)C(=O)Nc1ccccc1OC (stereo not drawn)	3	0	7	-1	-2
O=C(/C=C/c1ccccc1)NC1CC2CCCC(C1)N2Cc1ccccc1 (stereo not drawn)	2	0	-96*	-10	-22
Cc1ccc2nc(-c3cc(-c4ccccc4)no3)cn2c1	1	0	-53*	-17	-1
COc1ccc(Cl)cc1C(=O)NCC(c1ccc(N(C)C)cc1)N1CCCC1 (stereo not drawn)	34*	-1	-6	2	20
CC(=O)c1ccc(S(=O)(=O)N2CCN(C(=O)c3ccc(-n4cncn4)c([N+](=O)[O-])c3)CC2)cc1	0	0	-50*	-3	6
CCOc1ncccc1C(=O)OCC(=O)NCCc1ccccc1	1	0	0	0	31*
Cc1cccc(OCC(=O)Nc2ccc3c(c2)nc(CCN2CCN(c4ccccn4)CC2)n3C)c1	10	-1	-31*	-8	-6
CC1CCCN(CC(=O)N2c3ccccc3Sc3ccccc32)C1 (stereo not drawn)	9	0	9	-3	36*
O=C(Cc1ccccc1)Nc1c(C(=O)Nc2ccccc2F)oc2ccccc12	2	1	0	0	-4
N#Cc1ccc(S(=O)(=O)N2CCN(S(=O)(=O)c3ccc4c(c3)OCCO4)CC2)cc1	0	1	-12	-6	-4
CCCCN(Cc1nc2ccccc2c(=O)[nH]1)C(=O)COc1ccc(F)cc1Cl	-1	1	-42*	-15	-1
N#Cc1cc2ccccc2nc1SCC(=O)Nc1ccc(S(=O)(=O)N2CCCC2)cc1	41*	9	-5	5	-2
COC(=O)c1sc(N)c(C(=O)OC)c1COC(=O)CNS(=O)(=O)c1cccc(C#N)c1	1	0	-33*	6	9
CSc1ccc(/C=N/Nc2nc(C)cc(=O)[nH]2)cc1	4	0	-30*	-11	-5
Cc1cccc(-n2ncc3c(NC4CCCCC4)ncnc32)c1	2	2	6	-7	10
COc1cccc(N2CCN(C(=S)Nc3cccc(C)c3)CC2)c1	8	-1	-4	-1	0
SMILES	D1 ag	TRHR ag	D1 antag	D1 potentiator	TRHR PAM
COc1ccccc1C(CNC(=O)CNC(=O)c1ccc(C)c(C)c1)N1CCCC1 (stereo not drawn)	4	0	-20	·	1
COc1ccc(OC)c(CNC(=O)C2CCN(c3nc4ccccc4nc3C(F)(F)F)CC2)c1	1	0	-9	-4	1
Cc1cc(-c2cccs2)c2c(N)c(C(=O)c3ccc4c(c3)OCO4)sc2n1	61*	18	14	7	-7
CCCOc1ccc(C2C(=O)N(C3CCCCCC3)CC(=O)N2CCC)cc1OC (stereo not drawn)	-4	-1	-8	-1	-7
Fc1ccc(-c2nn(-c3ccc(Cl)cc3)c3c2cnc2ccc(F)cc23)cc1	2	0	6	1	-6
CCCN(CCC)c1cc(C)nc2nc(-c3ccc(Cl)cc3)nn12	-1	0	0	2	8
Cc1ccc(C)c(CNC(=O)C2CCCCN2S(=O)(=O)c2ccc(F)cc2)c1 (stereo not drawn)	44*	-1	-37*	-5	-1
O=C(NCc1ccco1)c1ccc2c(c1)N(Cc1c(F)cccc1Cl)C(=O)c1ccccc1S2	3	1	3	4	-12
Oc1ccc(N=Nc2n[nH]c(-c3ccc(Br)cc3)n2)cc1	1	0	-39*	6	9
O=C1c2cccc3c(N4CCCCC4)ccc(c23)C(=O)N1CCO	109*	69*	4	-4	10
Cc1ccc(Cn2nc(C)c(NC(=O)c3nn(C)cc3Cl)c2C)cc1	2	-1	-5	7	-8
O=C1OC[C@H](Cc2ccc3c(c2)OCO3)/C1=C\c1ccc2c(c1)OCO2	20	0	-33*	0	9
CCOC(=O)c1ccccc1NS(=O)(=O)c1c(-c2ccc(C)cc2)csc1C(=O)OC	10	1	-6	-2	17
Cc1ccc(OCC(=O)O/N=C(\N)c2ccccn2)cc1C	8	0	-44*	-8	-2
COc1ccccc1N1CCN(C(=O)c2ccc(Nc3nc4ccccc4n4nnnc34)cc2)CC1	2	0	0	-3	1
CC(C)NCC(O)COCc1ccc(Cl)cc1 (stereo not drawn)	1	1	4	-2	3
O=C1N/C(=N\N=C\c2cccs2)SC1Cc1ccc(Cl)c(Cl)c1 (stereo not drawn)	1	1	-43*	-5	-3
CN(c1ccccc1)S(=O)(=O)c1ccc(NC(=O)c2cc(=O)c3ccccc3o2)cc1	3	1	-2	-2	24
CCc1ccc(S(=O)(=O)c2nnn3c2nc(NC2CCCCCC2)c2sccc23)cc1	4	0	2	2	-6
O=C(CCN1CCN(Cc2ccccc2)CC1)NNC(=O)Nc1cccc(Cl)c1	2	1	-15	-5	-1
Cn1c(O)c(/C=C2\C=NN=C2c2ccccc2)sc1=S	3	0	-35*	-7	-1

Screening data as filed in PubChem BioAssay.
